# Laboratory results as given in PubChem BioAssay AID540352 (National Center for Advancing Translational Sciences (NCATS), 2011).
# Records with an inconclusive call do not appear. Active and inactive are the calls of the source. Calls come from the whole dose curve; as a rule, active = well fitted inhibition curve with a large enough effect; inconclusive = small, poorly fitted or top-dose-only effect; inactive = no such curve, though single readings can be large or run the other way.
# Experiment: qHTS for Inhibitos of Bacillus subtilis Sfp phosphopantetheinyl transferase (PPTase): Chemistry Optimization Followup in B. Subtilis 168
# Details: B. subtilis 168 growth, BacTiter-Glo luminescence, 5 h; series mostly up to 114 µM
# Source text: Phosphopantetheinyl transfer is a process essential to cellular viability and maintenance. Cell-permeable and stable compounds acting as PPTase inhibitors are anticipated to be antimicrobial agents in organisms with complimenting genotypes. […] This experiment evaluated a series of test compounds for antimicrobial activity with B. subtilis 168 (genotype: acpS+ and sfp-), a strain that contains a frameshift mutation in the sfp locus and thus requires a functional AcpS gene product for viability. [Mootz HD, 2001] This strain is expected to be sensitized to cell-permeable AcpS inhibitors, and insensitive to Sfp inhibitors. NIH Chemical Genomics Center [NCGC] NIH Molecular Libraries Probe Centers Network [MLPCN] MLPCN Grant: MH083266-01 Assay Submitter (PI): Michael Burkart, University of California, San Diego
# Innoculum preparation. Bacillus subtilis 168 is maintained on lysogeny broth (LB) solidified by the addition of 1.5% w/v agar. Single colonies were used to LB medium (2 mL) and shaken overnight at 30 masculineC. In the morning, this culture (100 ul) was used to seed a fresh LB medium (10 mL) and was shaken at 30 masculineC until the culture OD600 reached 0.5. This culture was diluted 1:100 in fresh LB medium to provide the inoculum below. Bacterial susceptibility. LB medium (2 uL) is dispensed into wells of a sterile white 1536-well plate. Test compounds (23 nL) prepared as serial dilutions in DMSO are added to the plate by pintool transfer. Innoculum (2 uL) is added, the plates are covered with a vented Kalypsys assay lid and incubated at 30 masculineC. After 5 h, Bac-Titer Glo (4 uL; Promega Corp, Madison, WI) is added to the plates. They are incubated 10 minutes at room temperature and then the luminescence detected in a ViewLux multimodal plate reader.
row,SMILES,Potency
1,COc1cccc(NC(=S)N2CCN(c3cc(C(F)(F)F)cc(C(F)(F)F)c3)CC2)n1,inactive
2,COc1cccc(NC(=S)N2CCN(c3ccccc3C(F)(F)F)CC2)n1,26.4 µM (active)
3,Cc1cc(C)nc(/N=C(\NC#N)N2CCN(c3cccc(C(F)(F)F)c3)CC2)c1,46.9 µM (active)
4,Cc1cncc(NC(=S)N2CCN(c3cccc(C(F)(F)F)c3)CC2)c1,inactive
5,S=C(Nc1cc(Cl)ccn1)N1CCN(c2ccc(Cl)cc2Cl)CC1,9.37 µM (active)
6,FC(F)(F)c1cccc(N2CCN(C(=S)Nc3ccncc3)CC2)c1,41.8 µM (active)
7,FC(F)(F)c1cccc(N2CCN(C(=S)Nc3cc(C(F)(F)F)ccn3)CC2)c1,13.2 µM (active)
8,COC(=O)c1ccnc(NC(=S)N2CCN(c3cccc(C(F)(F)F)c3)CC2)c1,41.8 µM (active)
9,Cc1cc(C)nc(NC(=S)N2CCN(Cc3cccc4ccccc34)CC2)c1,37.3 µM (active)
10,Cc1cc(C)nc(NC(=S)N2CCN(c3ccc(Cl)nn3)CC2)c1,inactive
11,Cc1ccnc(NC(=S)N2CCN(c3ccc(Br)cc3)CC2)c1,23.5 µM (active)
12,COc1ccc(NC(=S)N2CCN(c3cccc(C(F)(F)F)c3)CC2)nc1,inactive
13,Cc1cc(C)nc(NC(=S)N2CCN(c3cc(F)cc(F)c3)CC2)c1,37.3 µM (active)
14,Cc1ccnc(NC(=S)N2CCC(Nc3cccc(C(F)(F)F)c3)CC2)c1,37.3 µM (active)
15,Cc1cc(C)nc(NC(=S)N2CCN(c3ccc4nncn4c3)CC2)c1,inactive
16,Cc1ccnc(NC(=S)N[C@H]2CCN(c3cccc(C(F)(F)F)c3)C2)c1,52.7 µM (active)
17,Cc1ccnc(NC(=S)N2CCc3ccccc3C2)c1,59.1 µM (active)
18,Cc1cc(C)nc(NC(=S)N2CCN(c3ccc(C(F)(F)F)cc3[N+](=O)[O-])CC2)c1,41.8 µM (active)
19,Cc1ccnc(NC(=S)N2CC3CN(c4cccc(C(F)(F)F)c4)CC3C2)c1 (stereo not given),11.8 µM (active)
20,Cc1cc(C)nc(Nc2nnc(N3CCN(c4cccc(C(F)(F)F)c4)CC3)s2)c1,inactive

row,SMILES,Potency
1,Cc1cc(C)nc(NC(=S)N2CCN(c3ccc(Cl)cc3Cl)CC2)c1,23.5 µM (active)
2,Cc1cc(C)nc(NC(=S)N2CCN(c3cncs3)CC2)c1,46.9 µM (active)
3,Cc1cc(C)nc(NC(=S)N2CCN(c3ccc(Cl)cc3F)CC2)c1,23.5 µM (active)
4,Cc1cc(C)nc(NC(=S)N2CCN(c3ccc4cn(C)nc4c3)CC2)c1,inactive
5,Cc1ccnc(NC(=S)NC2CN(c3cccc(C(F)(F)F)c3)C2)c1,46.9 µM (active)
6,Cc1cc(C)nc(NC(=S)N2CCN(c3ccc(Cl)c(Cl)c3Cl)CC2)c1,9.37 µM (active)
7,S=C(Nc1cc(Cl)ccn1)N1CCN(c2ccc3ccccc3n2)CC1,33.2 µM (active)
8,FC(F)(F)c1ccc(N2CCN(C(=S)Nc3ccccn3)CC2)cc1,21 µM (active)
9,CN(C)c1ccc2nc(NC(=S)N3CCN(c4cccc(C(F)(F)F)c4)CC3)sc2c1,5.91 µM (active)
10,Cc1cc(C)nc(NC(=S)N2CCN(c3nsc4ccccc34)CC2)c1,52.7 µM (active)
11,Cc1ccnc(NC(=S)N2CCN(c3cccc(N(C)C)c3)CC2)c1,59.1 µM (active)
12,Cc1ccnc(NC(=S)N2CCN(c3cccc(C(F)(F)F)n3)CC2)c1,16.7 µM (active)
13,Cc1cc(C)nc(NC(=C(C#N)C#N)N2CCN(c3cccc(C(F)(F)F)c3)CC2)c1,37.3 µM (active)
14,Cc1cc(C)nc(NC(=S)N2CCN(Cc3c(F)cccc3Cl)CC2)c1,inactive
15,Cc1ccc(N2CCN(C(=S)Nc3cc(C)ccn3)CC2)cc1,59.1 µM (active)
16,Cc1ccnc(NC(=S)N2CCN(c3cc(C(F)(F)F)cc(C(F)(F)F)c3)CC2)c1,13.2 µM (active)
17,OCc1ccnc(NC(=S)N2CCN(c3cccc(C(F)(F)F)c3)CC2)c1,46.9 µM (active)
18,COc1cccc(NC(=S)N2CCN(c3cc(Cl)cc(Cl)c3)CC2)n1,inactive
19,Cc1cc(C)nc(NC(=S)N2CCN(c3ccc([N+](=O)[O-])cc3Cl)CC2)c1,9.37 µM (active)
20,Cc1ccnc(NC(=S)NC2CCN(c3cccc(C(F)(F)F)c3)CC2)c1,46.9 µM (active)
